Over roughly 35,000 sequences, “fluorescence intensity (a.u.)” has its median near 10,000; the highest 2% begin near 52,000. What follows is part of a selection rich in the highest values, with near analogues and random picks from the rest.
target: T1, OsWOX13 (Oryza sativa, UniProt Q5QMM3 1-267); assay: protein-binding microarray (RPBM); PBS, 2% BSA, 51.3 ng/ul salmon testes DNA, 50 uM zinc acetate, 200 nM TF, 25 C, 1 h; high values mean tight binding; settings: protein: recombinant; tags: N-terminal polyhistidine and DsRed monomer fusion (pET32a); label: CyDye5-dUTP incorporated in the synthesized complementary strand; 3' TTTTT single-stranded linker to array surface; dsDNA, one strand shown
T1 sequence: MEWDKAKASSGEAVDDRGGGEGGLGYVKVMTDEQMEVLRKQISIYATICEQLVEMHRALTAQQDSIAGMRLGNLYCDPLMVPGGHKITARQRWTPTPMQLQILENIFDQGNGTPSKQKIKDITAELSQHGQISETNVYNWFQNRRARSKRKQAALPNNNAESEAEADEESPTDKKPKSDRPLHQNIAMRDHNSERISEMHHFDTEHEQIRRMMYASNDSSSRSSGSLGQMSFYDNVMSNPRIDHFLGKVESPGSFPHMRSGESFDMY
Outline: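 The binding signal is fluorescence intensity per array feature (arbitrary units). Readings came from an Axon 4000B scanner after a washed, 2% BSA-blocked, double-stranded custom Agilent array had been incubated for 1 h at 25 °C with 200 nM protein and 50 µM zinc acetate. The protein was a Ni–NTA-purified transcription factor fused N-terminally to polyhistidine and DsRed, expressed in E. coli BL21-CodonPlus.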

Row | Sequence | binding signal
1 | AAGTCTAATTAATTCATAATTAGCACATGTTTACTGTAGCCGGAGTCACCTAGTGCAG | 53800 fluorescence intensity (a.u.)
2 | TAATAATTTGGGGAGCTTAATTGCTATCCAGTGATATATACGGAGTCACCTAGTGCAG | 11100 fluorescence intensity (a.u.)
3 | CTGTACTGATTGTTCACGGGTCGTTTCCGCACTATGGAACCGGAGTCACCTAGTGCAG | 27900 fluorescence intensity (a.u.)
4 | CTAATCAAAATGTAATTAACTCATTTATATATTACGGAAACGGAGTCACCTAGTGCAG | 21800 fluorescence intensity (a.u.)
5 | TACTATGATTTTCTTTGAATTCAGGTCCTTGCGATTCCAGCGGAGTCACCTAGTGCAG | 3510 fluorescence intensity (a.u.)
6 | GAGTTTAATTAATTAATTTCTTAAAATTGATGTCATCACACGGAGTCACCTAGTGCAG | 54800 fluorescence intensity (a.u.)
7 | TTTAGTAATTGGTAGAGCTCAAATTTCTAAATTTAACTTCCGGAGTCACCTAGTGCAG | 6730 fluorescence intensity (a.u.)
8 | GTTTGTTTAGATTGGTACCATTTAAAATCATATTATTTTGCGGAGTCACCTAGTGCAG | 20600 fluorescence intensity (a.u.)
9 | TCATCAGTTAATTAATACATGCATATTATATTATATAGGGCGGAGTCACCTAGTGCAG | 20200 fluorescence intensity (a.u.)
10 | AGGAGAAACAATTTGCAATCATCACATTGTTTAAAGAGATCGGAGTCACCTAGTGCAG | 5330 fluorescence intensity (a.u.)
11 | TTAAATTTTCTATATAAATCTATTCAAATCTGCATAAATGCGGAGTCACCTAGTGCAG | 3870 fluorescence intensity (a.u.)
12 | CTAAATTATACGGAGATGATAATGTAGTTACAGTGCAGTTCGGAGTCACCTAGTGCAG | 21900 fluorescence intensity (a.u.)
13 | TTCTGATCACAGATCAATTACTCTTGATCGCCCATTTATTCGGAGTCACCTAGTGCAG | 9590 fluorescence intensity (a.u.)
14 | CAAAACAGACATAATCTTGTTGGACAGACGTAGCCATGAACGGAGTCACCTAGTGCAG | 12500 fluorescence intensity (a.u.)
15 | GCTAATAGATTGCTATTGTATCTGCTCTTATGCATGATCGCGGAGTCACCTAGTGCAG | 61200 fluorescence intensity (a.u.)
16 | ACTGCTGCCGATTGACTGCTACGAGTAGCTCGCACCTGGCCGGAGTCACCTAGTGCAG | 7450 fluorescence intensity (a.u.)
17 | TTAGATAGATTAATATGTGATAGATCTTCACAAACAGACACGGAGTCACCTAGTGCAG | 54900 fluorescence intensity (a.u.)
18 | GGTTGGATGGTTGGATTTGATGTGGATTTGAATTGTTATGCGGAGTCACCTAGTGCAG | 7890 fluorescence intensity (a.u.)
19 | CATAATTGAGTCTGATTGGCACAAACCTAGAGAACATGCCCGGAGTCACCTAGTGCAG | 65500 fluorescence intensity (a.u.)
20 | TTTTATAATTCGATGACAAATTGAGAGACCTTGGGTGTACCGGAGTCACCTAGTGCAG | 13200 fluorescence intensity (a.u.)
21 | TAGATTAATTTGTCATCAAAACACCCTCATATAATTAATTCGGAGTCACCTAGTGCAG | 19200 fluorescence intensity (a.u.)
22 | ATCTTTAATTTTGATATTTAATTTTAATCATTGGAAAGGGCGGAGTCACCTAGTGCAG | 25000 fluorescence intensity (a.u.)

Row | Sequence | binding signal
23 | ACTTAATTATGTTGTGGTTAATTAGCCCCGAAATGGTCGTCGGAGTCACCTAGTGCAG | 52900 fluorescence intensity (a.u.)
24 | TAATAGATAGATAGATAGATAGATAGATTAGTAATTTAGACGGAGTCACCTAGTGCAG | 30600 fluorescence intensity (a.u.)
25 | TGTCACAAATCTAATGGTATAATTAGTTCATAGTTCGGATCGGAGTCACCTAGTGCAG | 8340 fluorescence intensity (a.u.)
26 | GTTTCTAATTAACTAAATTAATTAATTAGCATGATTGGTCCGGAGTCACCTAGTGCAG | 64700 fluorescence intensity (a.u.)
27 | TGGAAGTCAAGTCACTAATTGGAAGAAGATGGTGATAATGCGGAGTCACCTAGTGCAG | 16600 fluorescence intensity (a.u.)
28 | CGCGCCAATCATCTCCCGCTCCCTCTTATCCTCCCCTCTCCGGAGTCACCTAGTGCAG | 14100 fluorescence intensity (a.u.)
29 | TTCTGTCAATTAGGTGGGTGACATGTGGATCCCACGATATCGGAGTCACCTAGTGCAG | 13200 fluorescence intensity (a.u.)
30 | CATTTGCTAATGACGGATTAATTAGGGTTTATAAATTCGTCGGAGTCACCTAGTGCAG | 24400 fluorescence intensity (a.u.)
31 | ACGATCAAATTTAGACATGGAAACTCGTGACTGTGCTTATCGGAGTCACCTAGTGCAG | 6550 fluorescence intensity (a.u.)
32 | CAAGATAATTACAAGTTTATAAAACAAACTACTACAGGGACGGAGTCACCTAGTGCAG | 27200 fluorescence intensity (a.u.)
33 | GTTACTGCATGATTTGCTAGATGTATTTTATGACAACAGACGGAGTCACCTAGTGCAG | 12900 fluorescence intensity (a.u.)
34 | ATGATTAATTATTATTTTAGTGATATGCGATATACTCGTGCGGAGTCACCTAGTGCAG | 65000 fluorescence intensity (a.u.)
35 | AATAAATTGTGTGGAAATTTAGCTTGCCCAATCAGATTGACGGAGTCACCTAGTGCAG | 16000 fluorescence intensity (a.u.)
36 | GGACGTATATATACATTGATTAATACCAAATCCTCAGCACCGGAGTCACCTAGTGCAG | 4520 fluorescence intensity (a.u.)
37 | TTGTAAATTACCTGCAAGGAAGAATTAACCAAGATGTCTTCGGAGTCACCTAGTGCAG | 5040 fluorescence intensity (a.u.)
38 | ACACCAATTGAACATTTGGATGTAAACATTAGGGATGCTGCGGAGTCACCTAGTGCAG | 3400 fluorescence intensity (a.u.)
39 | AATTTTCTTATGATTAGCATTTCTATTGCTATTAGATGATCGGAGTCACCTAGTGCAG | 8930 fluorescence intensity (a.u.)
40 | CATGATTTTACTTTCTTTTCAGGTCTTAGGAGTGAGCTTCCGGAGTCACCTAGTGCAG | 9930 fluorescence intensity (a.u.)
41 | TACTACTAATTATATGCCGATTGAGAGTGTTGTAGCGTCACGGAGTCACCTAGTGCAG | 17700 fluorescence intensity (a.u.)
42 | CCATTTCTTGCTGATGATTGATGATGAACATTTCTAATAGCGGAGTCACCTAGTGCAG | 27400 fluorescence intensity (a.u.)
43 | CTCGCCATCTTCGCCGTCCTTGCTTTCTTATATAAATTTTCGGAGTCACCTAGTGCAG | 4080 fluorescence intensity (a.u.)
44 | TGTATGTGTGTACTCGTAATTAGTGAGAATTTAAATTCATCGGAGTCACCTAGTGCAG | 3820 fluorescence intensity (a.u.)
